From the supplement of paper PMC6555819

The sequences below were run on RARa homodimer (NR concentration 270 nM) (assay: PBM binding z-score (relative to random genomic background probes); higher = stronger binding; sequences stand for … in GC…GCGATTGACAGCGTAGAATGAAGG).
How it was run: (§1)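 Binding z-scores were set against random background probes. The data came from custom Agilent 4×180K protein-binding microarrays carrying double-stranded probes with 34-nt variable regions, incubated 1 h with ligand-free nuclear receptor dimers. Partner-specific antibodies detected binding, and scanned fluorescence was regression-normalized.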

Compared with GCTGCTAGGTCAGGTTGGTCAGCCAACGGGTACG, CATACAGGGTCAGCTAGGACAGAGTAGGGACGGC is higher in PBM binding z-score: -0.0936 for the first, 0.439 for the second.

First: GCATATAGGTAATACAAGGTGCAAGTCCGATTGT
Second: TCTATTAGTTGAATGGCAACCGACGAGTCCGTTT
The PBM binding z-score of the first is lower: 0.49 for the first, 1.08 for the second.

Going from CAAACTTGGTCACGAAAGGTCAAAGTCGAATGAC to GCTTGTAGATCAAGGTTAAGACAGACTAAGCTAA, the PBM binding z-score falls from 3.25 to -0.104.

Compared with CCGAGCAGGCCAGGGTCACTCAAGCATTTCGCTT, ACTAGCAGGCCAAGGGTCACACAAGATTAGTCCG is higher in PBM binding z-score: -0.256 for the first, 0.267 for the second.

First: TTACCACGGTGAAAGGTCGTTGATGCACGCCTTG
Second: GCTAGCAGGCCATTTGTGTCACTCAATGACGGGC
The PBM binding z-score of the first is higher: 0.421 for the first, -0.827 for the second.

Compared with ATCTCTAGGTTAGACTCAGTTCAGTGAAGAACGC, CGAACTAGGTCAGAACAGGACAGGGAAGGATGAT is lower in PBM binding z-score: 2.42 for the first, 0.307 for the second.

First: CGTCAAAGTTCAACTAAGGTATCGTAAAGCACGC
Second: TGATATAGGTAAATGCTAGGTGAAAGTCCGATCT
The PBM binding z-score of the first is higher: 2.1 for the first, 1.15 for the second.

Compared with CGTCACAGTTCAAGGTAACGTAACAGAAAGCAGC, CCTACTGGGCCATCAGGTCCTTGATATCAACGTT is lower in PBM binding z-score: 0.462 for the first, 0.115 for the second.

Compared with TCTTGTAGATCAATAGGAGGTTAAGAAAGATCGA, CCGACTGGGGAATAAGGTTACCATAAGCCAGCCC is lower in PBM binding z-score: 0.522 for the first, -0.12 for the second.

First: CCAGACAGGTGAGAAGGTTACTCAGCCTCGATTA
Second: GGAACGAGGGCAGGTTGATAGCAGAGTTTGATGG
The PBM binding z-score of the first is higher: 0.46 for the first, 0.17 for the second.

Going from ATCGAAAGGTGGAGGTGAGTATAGAGAAAGGGAA to GATACAGGGTCAGCTAGAGACCAGAGTATGGAAA, the PBM binding z-score falls from 1.06 to 0.39.

Compared with TCTGCTAGGTCATTTGGTCAGCTAACGAGCTGCC, CCTCGGAGGACAGAAGGTCAGAGATGTCCGCTTT is higher in PBM binding z-score: -1.02 for the first, 0.613 for the second.

Going from CCTAGTTGGTCAGGACGTCACACACCGGATATGA to ATCGAAAGATCGAAGGTGAGTATACCCACCCGAA, the PBM binding z-score falls from 1.44 to 0.67.

Going from CCGAGTAGGTTATGGGGCATTCTGGCAACGGTGA to TCATATAGGTAAATGCTAGGTGAAGGTCCGATCT, the PBM binding z-score rises from 0.262 to 1.04.

Going from CGTCGAAGTTCAACTAAGGTAACGTAAAGCACGC to TCGAGTAAGTTACCAATGGGGCATTCAGCTTTCT, the PBM binding z-score falls from 0.757 to -0.447.

First: TCGAGTAGGTTACCAATGGGGCATTCGGCTTTCT
Second: GCTTGTAGATCAAGGTTAAGAATGACTAAGCTAA
The PBM binding z-score of the first is lower: -1.05 for the first, -0.617 for the second.

Compared with CTACCAAGGTGAACAAGGTCGTTGTTTACTATTC, CCTAGCATGCCAGGGTCACTCAAGCATTTCGCTT is higher in PBM binding z-score: -0.486 for the first, -0.337 for the second.

Going from CGTCCAAGGTCAAAGGTAAGTGAAGAGATGACGG to CCTAGCAGCCCAATCTGGGTCACTCAAGGCTTGA, the PBM binding z-score falls from 0.423 to -0.169.

Going from CCTAGCAGGCCAATCTGGGTCACGCAAGGCTTGA to GCGACTGGGGCAAAGCAGGTTACCAGAAGGTTGG, the PBM binding z-score falls from -0.583 to -0.876.

For CTCGAAAGGTGGGTTGAGGTGAGTATACGGATAA, the PBM binding z-score was 0.749.

What follows are sequences tested on RARb:RXRa (NR concentration 270 nM, RXRa partner concentration 90 nM) in the same assay as above.
How it was run: as §1

Going from GCTGCTAGGTCAGGTTGGTCAGCCAACGGGTACG to CATACAGGGTCAGCTAGGACAGAGTAGGGACGGC, the PBM binding z-score rises from 3.2 to 4.04.

Compared with GCATATAGGTAATACAAGGTGCAAGTCCGATTGT, TCTATTAGTTGAATGGCAACCGACGAGTCCGTTT is higher in PBM binding z-score: -0.282 for the first, 0.622 for the second.

Compared with CAAACTTGGTCACGAAAGGTCAAAGTCGAATGAC, GCTTGTAGATCAAGGTTAAGACAGACTAAGCTAA is lower in PBM binding z-score: 4.68 for the first, 0.893 for the second.

Going from CCGAGCAGGCCAGGGTCACTCAAGCATTTCGCTT to ACTAGCAGGCCAAGGGTCACACAAGATTAGTCCG, the PBM binding z-score rises from 2.65 to 3.76.

First: TTACCACGGTGAAAGGTCGTTGATGCACGCCTTG
Second: GCTAGCAGGCCATTTGTGTCACTCAATGACGGGC
The PBM binding z-score of the first is higher: 1.94 for the first, 0.161 for the second.

Going from ATCTCTAGGTTAGACTCAGTTCAGTGAAGAACGC to CGAACTAGGTCAGAACAGGACAGGGAAGGATGAT, the PBM binding z-score rises from 1.53 to 3.02.

Compared with CGTCAAAGTTCAACTAAGGTATCGTAAAGCACGC, TGATATAGGTAAATGCTAGGTGAAAGTCCGATCT is lower in PBM binding z-score: 5.24 for the first, 0.212 for the second.

Compared with CGTCACAGTTCAAGGTAACGTAACAGAAAGCAGC, CCTACTGGGCCATCAGGTCCTTGATATCAACGTT is lower in PBM binding z-score: 2.73 for the first, 0.33 for the second.

Going from TCTTGTAGATCAATAGGAGGTTAAGAAAGATCGA to CCGACTGGGGAATAAGGTTACCATAAGCCAGCCC, the PBM binding z-score rises from 0.202 to 0.793.

Compared with CCAGACAGGTGAGAAGGTTACTCAGCCTCGATTA, GGAACGAGGGCAGGTTGATAGCAGAGTTTGATGG is higher in PBM binding z-score: 1.36 for the first, 1.87 for the second.

First: ATCGAAAGGTGGAGGTGAGTATAGAGAAAGGGAA
Second: GATACAGGGTCAGCTAGAGACCAGAGTATGGAAA
The PBM binding z-score of the first is lower: 1.28 for the first, 3.53 for the second.

First: TCTGCTAGGTCATTTGGTCAGCTAACGAGCTGCC
Second: CCTCGGAGGACAGAAGGTCAGAGATGTCCGCTTT
The PBM binding z-score of the first is higher: 3.62 for the first, 3.01 for the second.

Going from CCTAGTTGGTCAGGACGTCACACACCGGATATGA to ATCGAAAGATCGAAGGTGAGTATACCCACCCGAA, the PBM binding z-score falls from 0.721 to 0.215.

First: CCGAGTAGGTTATGGGGCATTCTGGCAACGGTGA
Second: TCATATAGGTAAATGCTAGGTGAAGGTCCGATCT
The PBM binding z-score of the first is higher: 0.978 for the first, 0.552 for the second.

Going from CGTCGAAGTTCAACTAAGGTAACGTAAAGCACGC to TCGAGTAAGTTACCAATGGGGCATTCAGCTTTCT, the PBM binding z-score falls from 3.74 to -0.0716.

Compared with TCGAGTAGGTTACCAATGGGGCATTCGGCTTTCT, GCTTGTAGATCAAGGTTAAGAATGACTAAGCTAA is higher in PBM binding z-score: 0.768 for the first, 0.932 for the second.

Going from CTACCAAGGTGAACAAGGTCGTTGTTTACTATTC to CCTAGCATGCCAGGGTCACTCAAGCATTTCGCTT, the PBM binding z-score rises from 2 to 2.35.

Compared with CGTCCAAGGTCAAAGGTAAGTGAAGAGATGACGG, CCTAGCAGCCCAATCTGGGTCACTCAAGGCTTGA is lower in PBM binding z-score: 5.23 for the first, 0.878 for the second.

First: CCTAGCAGGCCAATCTGGGTCACGCAAGGCTTGA
Second: GCGACTGGGGCAAAGCAGGTTACCAGAAGGTTGG
The PBM binding z-score of the first is higher: 1.92 for the first, 1.1 for the second.

For CTCGAAAGGTGGGTTGAGGTGAGTATACGGATAA, the PBM binding z-score was 0.866.
